Data: PubChem BioAssay
For some assays here: Results with a measured potency or affinity are listed apart. Calls of active or inactive are those of the source. Unless noted, no cut-off is given here; in the data, nearly all actives have IC50 up to about 0.98 µM.

system: not listed separately; experiment: inhibition of 3D7 malaria parasite growth – strain 3D7 (AID 2306; call rule not given here;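 note: 0% = DMSO wells and 100% = chloroquine plus artemisinin control wells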); settings: P. falciparum 3D7 erythrocytic growth, LDH absorbance, 72 h; at 2 µM; active compounds read high

Row | Compound | growth inhibition
1 | O=[N+]([O-])c1ccc(-n2nc(Cc3ccccc3)n(Cc3cccc(F)c3)c2=S)c(C(F)(F)F)c1 | 101% (active)
2 | O=C(NCCN1CCC(c2ncc(-c3ccccc3)o2)CC1)c1ccc(NC(=O)c2ccc(Cl)cc2)cc1 | 101% (active)
3 | CC(C)c1sc(N2CCN(C)CC2)nc1C(=O)Nc1cccc2c1CCCC2 | 98% (active)
4 | Cc1ccccc1NC(=O)C1CSCN1C(=O)OCc1ccccc1 (stereo not given) | 91% (active)
5 | COc1ccc2ncc(F)c(CCN3C[C@H](CNCc4cc(F)c5c(c4)NC(=O)CO5)[C@H](O)C3)c2n1 | 94% (active)
6 | COc1cc(Br)ccc1N1CCN(CCCCNC(=O)c2ccc(NC(=O)c3ccc(Cl)cc3)cc2)CC1 | 96% (active)
7 | CC(C)CCN1CCC(Oc2ccc(NC(=O)c3ccc4ncccc4c3)cc2Cl)C1 (stereo not given) | 95% (active)
8 | CC(C)Cc1c(O)nc(SCCN2CCOCC2)[nH]c1=O | 88% (active)
9 | O=C(Nc1cccc(CN2CCCN(Cc3ccc(F)cc3)CC2)c1)c1ccc(Cl)c(Cl)c1 | 95% (active)
10 | CCC[C@@H]([C@@H](CC1CCCCC1)C(=O)N[C@H](C(=O)Nc1nccs1)[C@H](C)O)N(O)C=O | 99% (active)
11 | O=C(Nc1ccc(C(=O)N2CCN(CCN3CCN(c4cccc(C(F)(F)F)c4)CC3)CC2)cc1)c1ccc(OC(F)(F)F)cc1 | 95% (active)
12 | c1ccc(CNc2nc(NCCc3cnc[nH]3)nc(NCc3cccc4ccccc34)n2)cc1 | 91% (active)
13 | COc1ccc(C2CCN(CCCCNC(=O)c3ccc(NC(=O)c4ccc(Cl)cc4)cc3)CC2)c(C)c1 | 98% (active)
14 | c1cncc(Oc2ccc(Nc3ccnc4cc(-c5cccc(CN6CCOCC6)c5)ccc34)cc2)c1 | 101% (active)
15 | C[C@@H](COc1ccc(-c2ccccc2)cc1)CON1C(N)=NC(N)=NC1(C)C | 96% (active)
16 | CC(CCON1C(N)=NC(N)=NC1(C)C)c1ccc(Cl)c(Cl)c1 (stereo not given) | 98% (active)
17 | CCOc1ccc(Br)cc1/C=C/C(=O)Nc1ccc(C2CCN(C)CC2)cc1 | 100% (active)
18 | CN(C)CCNC(=O)c1ccc2c(c1)n(C1CCN(S(=O)(=O)c3ccc(-c4ccccc4)cc3)CC1)c(=O)n2CC1CCCCC1 | 100% (active)
19 | CC(=O)Nc1ccc(CN2CCN(C(c3ccc(F)cc3)c3ccc(F)cc3)CC2)cc1 | 93% (active)
20 | Cc1cc(=O)oc2c1ccc1oc(C(O)c3ccc(Cl)cc3)c(C)c12 (stereo not given) | 95% (active)

Row | Compound | growth inhibition
21 | Cc1ccc2c(c1C)NC(=O)C21NN=C(c2ccccc2)S1 (stereo not given) | 97% (active)
22 | CCC(C)NC(=O)Nc1ccc(-c2cccc(-c3nc4ccccc4[nH]3)c2)cc1 (stereo not given) | 94% (active)
23 | CN(C)CC1c2[nH]c3ccccc3c2CCN1C(=O)Nc1ccc(Cl)c(Cl)c1 (stereo not given) | 90% (active)
24 | O=C(Nc1cccc(-c2cccc(-c3nc4ccc(F)cc4[nH]3)c2)c1)Nc1ccc2c(c1)OCO2 | 101% (active)
25 | CCN(CC)CC#Cc1ccc2[nH]c(C)c(Cl)c(=O)c2c1 | 96% (active)
26 | COc1cc(Cc2cnc(NCCN3CCNCC3)nc2N)ccc1OCc1ccc(C(F)(F)F)cc1 | 98% (active)
27 | NC(=O)C1CCN(Cc2cccc(-c3ccc(-c4nc5ccc(C(F)(F)F)cc5[nH]4)cc3)c2)CC1 | 100% (active)
28 | C=CCc1cc(Br)ccc1OCCCON1C(N)=NC(N)=NC1(C)C | 95% (active)
29 | CC(C)(C)c1ccc(CNCCOc2ccc(Nc3nnc(-c4ccc(-c5ncc[nH]5)cc4)o3)c3ccccc23)cc1 | 100% (active)
30 | COc1ccc(C=NNc2cc(C)nc3c(C)cccc23)c2ccccc12 | 102% (active)
31 | COc1ccc2nc3cc(Cl)ccc3c(NCCCCN3CCNCC3)c2c1 | 102% (active)
32 | CC(C)CN1CCCN(Cc2cccc(NC(=O)c3ccc(-c4ccccc4)cc3)c2)CC1 | 99% (active)
33 | CCCOc1ccccc1C(=O)Nc1nonc1-c1ccc(OCC)c(OCC)c1 | 99% (active)
34 | CCN(CCCN1CCCCC1)c1cc(C)nc(Nc2cc(C)ccc2C)n1 | 93% (active)
35 | Nc1ncnc2nc(-c3ccc(F)cc3)cc(-c3ccc(NC(=O)c4ccccc4)cc3)c12 | 100% (active)
36 | CCCNCc1ccc(-c2ccc(CN(CCOC)C(=O)c3cccc(C#N)c3)cc2)nc1 | 84% (active)
37 | COc1cccc2c(NCCNc3ccnc4c(OC)cccc34)ccnc12 | 93% (active)
38 | CN(C)CCNCc1ccc(-c2ccc(-c3nc4ccccc4[nH]3)s2)cc1 | 101% (active)
39 | Clc1ccc(-c2cc3c(NCc4ccncc4)nccc3s2)cc1 | 98% (active)
40 | CNC(=O)C1Cc2c([nH]c3cc(Cl)ccc23)C2(CCN(CCc3ccccc3)CC2)N1 (stereo not given) | 91% (active)

target: Calcium-dependent protein kinase 1 (Plasmodium falciparum (isolate 3D7)) (UniProt P62344); experiment: PfCDPK1 kinase inhibitors, biochemical, TCAMS library (AID 1159585); settings: recombinant PfCDPK1, Kinase-Glo ATP depletion luminescence;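 note: inhibitors leave more ATP so luminescence rises with inhibition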
Sequence (P62344 whole entry, looked up): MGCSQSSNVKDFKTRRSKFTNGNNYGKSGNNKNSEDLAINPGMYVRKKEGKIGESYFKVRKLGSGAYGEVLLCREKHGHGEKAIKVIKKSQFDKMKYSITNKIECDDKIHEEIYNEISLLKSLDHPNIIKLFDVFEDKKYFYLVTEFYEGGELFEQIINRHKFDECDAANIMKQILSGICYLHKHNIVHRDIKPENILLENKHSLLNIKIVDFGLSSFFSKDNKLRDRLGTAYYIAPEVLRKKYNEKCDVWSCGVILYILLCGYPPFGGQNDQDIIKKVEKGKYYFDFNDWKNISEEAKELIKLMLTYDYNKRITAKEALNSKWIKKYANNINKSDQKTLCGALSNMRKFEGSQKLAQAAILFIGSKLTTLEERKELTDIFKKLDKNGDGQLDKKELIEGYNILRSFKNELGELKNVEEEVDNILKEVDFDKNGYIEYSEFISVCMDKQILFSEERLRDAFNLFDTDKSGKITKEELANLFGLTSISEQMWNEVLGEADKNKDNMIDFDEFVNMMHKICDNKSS

Row | Compound | outcome
41 | O=[N+]([O-])c1ccc(-n2nc(Cc3ccccc3)n(Cc3cccc(F)c3)c2=S)c(C(F)(F)F)c1 | inactive
42 | O=C(NCCN1CCC(c2ncc(-c3ccccc3)o2)CC1)c1ccc(NC(=O)c2ccc(Cl)cc2)cc1 | inactive
43 | CC(C)c1sc(N2CCN(C)CC2)nc1C(=O)Nc1cccc2c1CCCC2 | inactive
44 | Cc1ccccc1NC(=O)C1CSCN1C(=O)OCc1ccccc1 (stereo not given) | inactive
45 | COc1ccc2ncc(F)c(CCN3C[C@H](CNCc4cc(F)c5c(c4)NC(=O)CO5)[C@H](O)C3)c2n1 | inactive
46 | COc1cc(Br)ccc1N1CCN(CCCCNC(=O)c2ccc(NC(=O)c3ccc(Cl)cc3)cc2)CC1 | inactive
47 | CC(C)CCN1CCC(Oc2ccc(NC(=O)c3ccc4ncccc4c3)cc2Cl)C1 (stereo not given) | inactive
48 | CC(C)Cc1c(O)nc(SCCN2CCOCC2)[nH]c1=O | inactive
49 | O=C(Nc1cccc(CN2CCCN(Cc3ccc(F)cc3)CC2)c1)c1ccc(Cl)c(Cl)c1 | inactive
50 | CCC[C@@H]([C@@H](CC1CCCCC1)C(=O)N[C@H](C(=O)Nc1nccs1)[C@H](C)O)N(O)C=O | inactive
51 | O=C(Nc1ccc(C(=O)N2CCN(CCN3CCN(c4cccc(C(F)(F)F)c4)CC3)CC2)cc1)c1ccc(OC(F)(F)F)cc1 | inactive
52 | c1ccc(CNc2nc(NCCc3cnc[nH]3)nc(NCc3cccc4ccccc34)n2)cc1 | inactive
53 | COc1ccc(C2CCN(CCCCNC(=O)c3ccc(NC(=O)c4ccc(Cl)cc4)cc3)CC2)c(C)c1 | inactive
54 | c1cncc(Oc2ccc(Nc3ccnc4cc(-c5cccc(CN6CCOCC6)c5)ccc34)cc2)c1 | inactive
55 | C[C@@H](COc1ccc(-c2ccccc2)cc1)CON1C(N)=NC(N)=NC1(C)C | inactive
56 | CC(CCON1C(N)=NC(N)=NC1(C)C)c1ccc(Cl)c(Cl)c1 (stereo not given) | inactive
57 | CCOc1ccc(Br)cc1/C=C/C(=O)Nc1ccc(C2CCN(C)CC2)cc1 | inactive
58 | CN(C)CCNC(=O)c1ccc2c(c1)n(C1CCN(S(=O)(=O)c3ccc(-c4ccccc4)cc3)CC1)c(=O)n2CC1CCCCC1 | inactive
59 | CC(=O)Nc1ccc(CN2CCN(C(c3ccc(F)cc3)c3ccc(F)cc3)CC2)cc1 | inactive
60 | Cc1cc(=O)oc2c1ccc1oc(C(O)c3ccc(Cl)cc3)c(C)c12 (stereo not given) | inactive

Row | Compound | outcome
61 | Cc1ccc2c(c1C)NC(=O)C21NN=C(c2ccccc2)S1 (stereo not given) | inactive
62 | CCC(C)NC(=O)Nc1ccc(-c2cccc(-c3nc4ccccc4[nH]3)c2)cc1 (stereo not given) | inactive
63 | CN(C)CC1c2[nH]c3ccccc3c2CCN1C(=O)Nc1ccc(Cl)c(Cl)c1 (stereo not given) | inactive
64 | O=C(Nc1cccc(-c2cccc(-c3nc4ccc(F)cc4[nH]3)c2)c1)Nc1ccc2c(c1)OCO2 | inactive
65 | CCN(CC)CC#Cc1ccc2[nH]c(C)c(Cl)c(=O)c2c1 | inactive
66 | COc1cc(Cc2cnc(NCCN3CCNCC3)nc2N)ccc1OCc1ccc(C(F)(F)F)cc1 | inactive
67 | NC(=O)C1CCN(Cc2cccc(-c3ccc(-c4nc5ccc(C(F)(F)F)cc5[nH]4)cc3)c2)CC1 | inactive
68 | C=CCc1cc(Br)ccc1OCCCON1C(N)=NC(N)=NC1(C)C | inactive
69 | CC(C)(C)c1ccc(CNCCOc2ccc(Nc3nnc(-c4ccc(-c5ncc[nH]5)cc4)o3)c3ccccc23)cc1 | inactive
70 | COc1ccc(C=NNc2cc(C)nc3c(C)cccc23)c2ccccc12 | inactive
71 | COc1ccc2nc3cc(Cl)ccc3c(NCCCCN3CCNCC3)c2c1 | inactive
72 | CC(C)CN1CCCN(Cc2cccc(NC(=O)c3ccc(-c4ccccc4)cc3)c2)CC1 | inactive
73 | CCCOc1ccccc1C(=O)Nc1nonc1-c1ccc(OCC)c(OCC)c1 | inactive
74 | CCN(CCCN1CCCCC1)c1cc(C)nc(Nc2cc(C)ccc2C)n1 | inactive
75 | Nc1ncnc2nc(-c3ccc(F)cc3)cc(-c3ccc(NC(=O)c4ccccc4)cc3)c12 | inactive
76 | CCCNCc1ccc(-c2ccc(CN(CCOC)C(=O)c3cccc(C#N)c3)cc2)nc1 | inactive
77 | COc1cccc2c(NCCNc3ccnc4c(OC)cccc34)ccnc12 | inactive
78 | CN(C)CCNCc1ccc(-c2ccc(-c3nc4ccccc4[nH]3)s2)cc1 | inactive
79 | Clc1ccc(-c2cc3c(NCc4ccncc4)nccc3s2)cc1 | inactive
80 | CNC(=O)C1Cc2c([nH]c3cc(Cl)ccc23)C2(CCN(CCc3ccccc3)CC2)N1 (stereo not given) | inactive
